BoNT-F LC inh: inhibitors of Botulinum neurotoxin F light chain protease; Multiplex microsphere protease cleavage assay, flow cytometry; inhibition, % at 10 µM; actives 0.22% (n = 360,000); AID 588497; in the data active = inhibition above about 35%, passing the limit was not always enough; inconclusive = no clear call, values can overlap the other calls; note: plate controls were buffer without enzyme for full effect and enzyme alone for no effect
Bead autofluor: flagged as autofluorescent in microsphere protease counterscreen; fluorescence intensity (test concentration not listed); actives 3.1% (n = 360,000); compound autofluorescence counterscreen, microsphere flow cytometry; active compounds read high; AID 624483; in the data active = fluorescence intensity above about 16000; inconclusive = no clear call, values can overlap the other calls
MazEF act: MazEF (E. coli) toxin RNase activation; FAM/BHQ RNA-DNA oligo cleavage fluorescence, 5 h; actives 0.32% (n = 350,000); activation, % at 20 µM; P0AE70; in the data active = activation above about 50%
Anthrax LF prot: blocks Bacillus anthracis lethal factor protease. P15917. multiplex microsphere protease cleavage assay, LF. inhibition, % at 10 µM. actives 0.12% (n = 360,000); note: plate controls were buffer without enzyme for full effect and enzyme alone for no effect
BoNT-A LC inh2: inhibitors of Botulinum neurotoxin A light chain protease; multiplex microsphere protease substrate cleavage, flow cytometry; inhibition, % at 10 µM; actives 0.17% (n = 360,000); note: plate controls were buffer without enzyme for full effect and enzyme alone for no effect
* = called active by the depositor; ? = inconclusive; . = not tested or not shown. This is a sample that favours compounds with a hit; in the whole collection about 3.7% have one here. Cut-off read from the data, not from the text of the source, unless noted: active = inhibition above about 30%; inconclusive = no clear call, values can overlap the other calls; inactive = below that.

SMILES	BoNT-F LC inh	Bead autofluor	MazEF act	Anthrax LF prot	BoNT-A LC inh2
CC(SCc1ccccc1)C(=O)Nc1ccc2c(c1)OCO2 (stereo unspecified)	-8.0	16775*	3.2	-4.4	-1.0
COc1ccc(-c2nnn(CC(=O)NCCc3c[nH]c4ccccc34)n2)cc1OC	-3.7	21211*	-1.6	-2.3	-2.1
CN1CCN(c2ccc(NC(=O)COc3ccccc3)cc2Cl)CC1	-3.5	5927	-10.8	-0.2	2.6
CCC(CO)Nc1ccc([N+](=O)[O-])c2cccnc12 (stereo unspecified)	-4.7	22808*	4.9	0.2	-2.0
O=C(CSc1nnc(NC(=O)c2c(F)cccc2F)s1)NCc1ccc(F)cc1	-39.8	?	-1.6	-5.9	-30.9
O=C(COc1cccc(Cl)c1)N/N=C\c1cc2ccccc2nc1Cl	-10.0	2560	147.8*	-4.1	-0.3
COc1ccc(NC(=O)[C@H](C)NC(=O)C2CCN(S(=O)(=O)c3ccc(C)cc3)CC2)cc1	0.7	5923	-6.9	-2.0	-0.3
COCCNC(=O)c1cc2cc(Br)cc(OC)c2oc1=O	-4.4	21622*	-8.5	0.9	?
CSCCC(N=Cc1c(O)n(-c2ccc(F)cc2)c(=O)[nH]c1=O)C(=O)OC(C)(C)C (stereo unspecified)	-1.8	4352	4.4	3.2	0.9
COc1cccc(-n2nnc3c(=O)n(Cc4c(F)cccc4Cl)cnc32)c1	-13.1	8778	90.0*	-2.9	-0.6
CCCCNC(=O)OCCNC(=O)NC	9.2	18838*	0.8	-18.5	?
CCc1ccc(OCC(=O)OC(C)C(=O)Nc2ccc(Cl)cn2)cc1 (stereo unspecified)	-2.5	2908	-7.6	6.1	-0.1
CC(C)N1CCC(C)(C(=O)Nc2cccc(Oc3ccccc3)c2)C1 (stereo unspecified)	3.2	3851	.	-1.1	0.3
NC(=O)c1nsc(C(=O)N(Cc2ccc(F)cc2)C(C(=O)NC2CCCC2)c2ccco2)c1N (stereo unspecified)	8.9	3733	6.5	-0.2	3.7
Cc1ccc(C(=O)C2CCN(CC(=O)Nc3ccc(N(C)C)cc3)CC2)cc1	-4.7	21202*	-1.0	-0.8	?
O=C1CC(N(Cc2ccc3c(c2)OCO3)C(=O)Nc2ccc(F)cc2)C(=O)N1c1ccccc1 (stereo unspecified)	2.0	23094*	-0.4	-0.4	?
CCOC(=O)N1CCC(Nc2ncnc3c2cnn3-c2ccccc2)CC1	-7.9	26060*	5.3	-0.4	?
O=C(NCc1cccnc1)c1cc(C2CCCCN2S(=O)(=O)c2ccc(F)cc2F)on1 (stereo unspecified)	-6.5	3517	.	-2.7	0.5
C=CCNC(=O)Cn1nc(-c2ccccc2)ccc1=O	7.7	8262	-0.5	-7.3	2.7
CN(C)c1ncnc2c1ncn2[C@H]1CN(Cc2ccc(-c3ccccc3)cc2)C[C@@H](CO)O1	-5.0	3665	.	-5.3	-0.2
CCOC(=O)c1cccc(NC(=O)c2ccco2)c1	-3.8	23498*	2.5	1.1	?
CN(C)S(=O)(=O)N1CCc2ccccc21	-10.4	4560	4.3	-4.2	0.7
OC(c1ccc(F)cc1)c1nc(-c2cncnc2)cs1 (stereo unspecified)	-1.7	4020	.	5.2	0.2
CC(=O)c1ccc(N2CCN(C(=O)Cc3cccs3)CC2)cc1	-1.1	4026	7.6	0.3	0.9
COc1ccc(N(CC(=O)Nc2cc(C(=O)O)ccc2C)S(=O)(=O)c2c(C)noc2C)cc1	-2.7	16981*	10.1	-9.0	-1.9
SMILES	BoNT-F LC inh	Bead autofluor	MazEF act	Anthrax LF prot	BoNT-A LC inh2
CC(NS(C)(=O)=O)C(c1cccs1)N1CCN(C)CC1 (stereo unspecified)	2.3	16401*	3.8	-2.8	-0.3
CCOC(=O)c1c(N)nn(C(=O)C(C)(C)C)c1-c1ccccc1	-1.5	22970*	3.8	-1.3	-1.1
CCOC(=O)c1ccc(NC(=O)C2CCCO2)cc1 (stereo unspecified)	-8.8	4299	-5.6	1.3	-0.8
O=C1CC(N2CCC(c3nc4ccccc4[nH]3)CC2)C(=O)N1c1ccccc1F (stereo unspecified)	2.7	2065	8.5	-2.3	0.0
CCn1nc(C)c(/C=C/C(=O)Nc2ccc(C)cc2C)c1C	38.8*	2035	-2.5	2.1	4.7
CN(CCc1ccccn1)C(=S)Nc1ccc(Cl)c(Cl)c1	-5.3	4665	14.1	-2.7	-0.7
Brc1ccccc1OCCCN1CCOCC1	-0.4	23079*	5.3	-6.9	1.1
Cc1ccsc1-c1ccnc(-n2cccc2)n1	-2.2	16296*	-15.1	-1.8	-1.1
CC(=O)N1C[C@H]2CON(C)[C@H]2C[C@H]1c1cccc(-c2cc(Cl)cc(Cl)c2)c1	-2.6	3985	4.0	-2.5	-0.3
Cc1nc2c(=O)[nH]c(=S)[nH]c2[nH]c1=O	1.2	3657	-17.3	-1.1	0.2
